# High-throughput results as filed in PubChem.
# Shn3 3UTR inh: inhibitors of Schnurri-3 3'UTR reporter in osteoblasts. Clone20 osteoblast Shn3 3'UTR firefly luciferase, 24 h. inhibition, % at 12.5 µM. actives 0.52% (n = 360,000). AID 588674;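 active = mean inhibition of at least 75% with every replicate also reaching 75%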;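 note: 0% = median of neutral control wells and 100% = pilot-screen positive control compound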
# CF NFkB block: blocks PAF-induced NF-kB reporter in cystic fibrosis cells. KKLEB NF-kB-GFP reporter, GFP fluorescence overnight. inhibition, % at 5 µM. actives 0.86% (n = 360,000);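 active = at least 50% inhibition at 5 µM, scaled per plate between neutral and stimulator controls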;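 note: PAF is a Pseudomonas aeruginosa culture filtrate used as stimulus; plate controls were PAF-stimulated DMSO wells for no effect and unstimulated DMSO wells for full effect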
# TRPM1 prom inh: reduces MITF-dependent TRPM1 promoter luciferase signal. SK-MEL-5 TRPM1 promoter luciferase, 24 h. inhibition, % at 12.5 µM. actives 0.83% (n = 330,000). AID 488899;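 active = mean inhibition across replicates of 60% or more, whatever share of single replicates reaches that level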
# KKLEB tox: CF airway cell cytotoxicity counter-screen; KKLEB CF airway cells viability, ATPlite luminescence, overnight; active compounds read low; cells stimulated with P. aeruginosa culture filtrate; activity change (cytotoxicity), % at 5 µM; actives 0.36% (n = 360,000); AID 602141;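 active = corrected activity change at or below -50% at 5 µM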
# Peg3 promoter: Peg3 promoter activity inhibition. inhibition, % at 20 µM. HeLa PEG-Prom luciferase reporter, luminescence, overnight. actives 1.7% (n = 360,000);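 active = inhibition of at least 50% at 20 µM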
# HIF-2a block: inhibitors of HIF-2a; 786-0 RCC cells HIF-2a reporter, luciferase luminescence, overnight; inhibition, % at 18.8 µM; actives 0.72% (n = 360,000);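 active = inhibition of the luminescence signal of 40% or more relative to plate controls, in a single-dose primary screen at 18.75 µM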
# Numbers without * were called inactive; nt = not tested or not shown. Rows were chosen to be rich in hits. Some 2.7% of all compounds tested hit in one or more screens of this group.
SMILES,Shn3 3UTR inh,CF NFkB block,TRPM1 prom inh,KKLEB tox,Peg3 promoter,HIF-2a block
CC(C)NC1(C(N)=O)CCNCC1,86.9*,4.7,-1.9,-3.0,2.7,-4.5
CCC(C(=O)NC(C)(C)C)N(Cc1ccc(OC)cc1)C(=O)c1snc(C(N)=O)c1N (stereo unspecified),2.3,-29.4,nt,11.3,0.6,0.7
COc1ccc2cc(-c3cc(C(=O)O)c4ccccc4n3)ccc2c1,65.8,-2.4,28.3,-54.1*,30.4,35.0
CCOC(=O)c1cccc(C(=O)Nc2nc3ccc(OC)cc3s2)n1,-37.2,-19.1,-50.6,-54.9*,-133.4,-198.3
COc1cc(-c2nnc(NC(=O)CCS(=O)(=O)c3ccccc3)o2)cc(OC)c1OC,-7.6,2.7,13.3,2.6,-55.6,-10.4
O=C(NC(c1ccc(F)cc1)c1cnccn1)C1CCN(CCOc2ccc(Cl)cc2Cl)CC1 (stereo unspecified),-4.7,-5.8,nt,-7.9,0.4,-9.3
Nc1ncnc(Nc2ccc(F)cc2)n1,-29.9,2.6,-10.9,-13.3,-30.6,-14.4
CCn1c(/C=C/c2ccc(O)cc2)nc2ccccc2c1=O,6.3,7.9,4.3,14.2,4.0,-35.1
COc1ccc2nc(C)cc(Nc3ccc(N4CCOCC4)cc3)c2c1,8.0,-39.9,-2.2,-9.6,28.6,30.3
CCOc1ccc(NC(=O)c2cnccn2)cc1,-37.4,-2.9,-23.4,0.1,-44.1,-79.2
C=CCNC(=S)N/N=C/c1cn(-c2ccccc2)nc1-c1ccc(OC)cc1,-12.3,53.2*,-5.1,-52.8*,-14.3,8.0
Cc1cc(N2CCN(C)CC2)nc2ccc(NC(=S)N3CCN(c4ccc(Cl)cc4)CC3)cc12,2.6,2.1,-8.6,-1.3,-27.2,7.8
O=C(O)CNC(=O)C(c1ccccc1)c1ccccc1,-22.6,9.1,-1.9,1.6,0.7,6.8
COc1ccc(CCN(C)C(=O)c2cccc(S(=O)(=O)N3CCN(c4ccc(F)cc4)CC3)c2)cc1OC,60.9,42.9,nt,-11.7,23.7,8.6
N#CCCCSc1nnc(CSc2nc3ccccc3s2)n1-c1ccccc1,15.9,0.9,7.9,-1.0,22.7,8.3
CCN(CC)CCNC(=O)c1ccc(NC(=O)c2ccc(Cl)c(S(=O)(=O)N3CCCCCC3)c2)cc1,32.9,0.1,25.4,4.1,87.6*,30.6
Cc1ccc(S(=O)(=O)CC2CSc3nc(N)cc(=O)n32)cc1 (stereo unspecified),-6.0,-5.5,5.8,-9.2,-0.5,18.9
CSc1nc(NCCN(C)C)c2sc3nc(-c4ccco4)c4c(c3c2n1)CCC4,-9.6,4.0,-4.5,2.7,106.1*,19.0
CCCNC(=O)N(C)C[C@@H]1Oc2cc(C#CC(C)(C)O)ccc2S(=O)(=O)N([C@H](C)CO)C[C@H]1C,2.5,-9.1,nt,10.2,-5.2,12.8
N#C/C(=N\Nc1ccc(Cl)cc1)C(=O)c1ccccc1,8.2,29.2,2.6,-35.0,-22.3,-167.3
COc1ccc(NC(=O)c2cc(-c3ccccc3O)n[nH]2)cc1Cl,1.4,-6.3,-3.6,11.1,-41.2,-64.0
CCN1CCN(CCCNC(=O)c2ccc(/C=C3/Oc4ccccc4N(Cc4cccc(C)c4)C3=O)cc2)CC1,3.0,20.0,75.6*,-40.0,74.8*,4.0
Clc1nc(Cl)nc(N(c2ccccc2)c2ccccc2)n1,15.8,-1.0,22.6,11.5,3.9,18.4
CCCC#Cc1ccc2c(c1)O[C@@H](CN(C)Cc1ccc3c(c1)OCO3)[C@H](C)CN([C@@H](C)CO)S2(=O)=O,20.4,32.4,nt,-21.9,62.5*,15.2
Cc1[nH][nH]c(=O)c1C(c1c(C)[nH][nH]c1=O)c1cn(Cc2ccccc2Cl)c2ccccc12,4.9,68.5*,27.5,-37.2,55.9*,13.7
SMILES,Shn3 3UTR inh,CF NFkB block,TRPM1 prom inh,KKLEB tox,Peg3 promoter,HIF-2a block
CC1(Cc2cccc(C#N)c2)C(=O)Nc2c(Cl)cccc21 (stereo unspecified),-3.3,-30.1,nt,9.9,-3.4,3.1
CCC(C)Sc1cccc(-c2nc3ccc(C)cn3c2NCc2ccccc2)c1 (stereo unspecified),76.0,9.9,-12.3,3.1,83.2*,-84.2
CCOc1ccc(C(=O)c2ccccc2C(=O)O)cc1OCC,-4.7,-2.1,0.2,5.1,3.4,10.2
Cc1cc(N2CCCC2)c(F)cc1/C=C\[N+](=O)[O-],29.9,-11.1,18.4,3.0,79.2*,-28.7
O=C1c2cc(F)ccc2-n2c1nc1ccccc1c2=O,58.8,82.6*,98.3*,-27.4,8.4,-30.4
Cc1cccc(N2CCN(C(=S)Nc3ccc4nc(N5CCN(C)CC5)cc(C)c4c3)CC2C)c1 (stereo unspecified),0.5,9.5,47.4,-38.8,75.7*,10.5
C#Cc1ccc(NC(=O)C2(C)CCN2C(=O)CC(c2ccccc2)c2ccccc2)cc1 (stereo unspecified),11.9,7.0,nt,-6.0,20.4,5.2
CCc1ccc(NC(=O)C2CCN(S(=O)(=O)c3ccc4c(c3)NC(=O)C(C)S4)CC2)cc1 (stereo unspecified),89.7*,14.0,25.4,-1.2,35.3,5.0
O=S1(=O)CCO[C@H]2Cc3ccccc3[C@H]2N1Cc1ccccc1Br,21.5,-0.1,-4.9,-0.7,16.6,7.5
Cc1sc(NC(=O)Cn2[nH]c(=O)c3ccccc3c2=O)nc1-c1ccccc1,40.7,15.7,12.0,-2.2,63.1*,-33.1
COc1ccc(CCNc2ccc(S(N)(=O)=O)cn2)cc1,0.8,-11.4,-2.8,-5.0,-21.9,-5.4
Nc1ccc2c(c1)C(=O)C(=O)c1ccccc1-2,96.8*,79.8*,107.0*,-96.4*,99.8*,93.3*
Cc1cc(N2CCN(C)CC2)nc2ccc(NC(=S)N3CCCCC3)cc12,-36.1,-17.5,-16.9,-3.5,-58.7,-47.8
COc1ccc(NS(=O)(=O)c2ccc(OC)c(N(C)S(=O)(=O)c3ccc(Cl)cc3)c2)cc1,87.3*,17.1,18.9,-16.4,35.1,12.5
COc1ccc(-c2cc(=O)oc3c(C)c(O)c(CN(C)C)cc23)cc1,5.2,54.8*,1.2,-4.6,20.9,19.1
O=C(O)CSc1nnc(COc2cccc3ccccc23)n1Cc1ccccc1,1.2,-13.4,3.1,0.9,-2.6,22.3
S=C(NCc1ccccn1)NN=Cc1ccccn1,81.5,10.5,69.9*,-3.6,4.0,-76.8
COc1ccc(NC(=O)C2(C)CCN2C(=O)c2ccccc2CCc2ccccc2)cc1OC (stereo unspecified),22.3,2.8,nt,1.6,28.7,6.4
O=C1/C(=C\c2ccccc2)CN(C(=O)CCN2CCCCC2)C/C1=C/c1ccccc1,93.8*,90.9*,109.4*,-53.6*,97.0*,89.6*
NCC12CC3CC(C1)CC(c1ccc(Cl)cc1)(C3)C2,26.6,23.0,23.1,-29.1,107.6*,13.1
